Rows were chosen to be rich in hits. Some 0.9% of all compounds tested hit in one or more screens of this group.
TDP1 block: TDP1 (human) enzyme inhibition; Q9NUW8; recombinant TDP1, AlphaScreen DNA substrate cleavage; Potency, µM (titrated, usually from 130 µM), inactives show at the top dose activity change, negative = inhibition, most hits filed as inhibitors; actives 0.28% (n = 350,000); also: nearly all actives have a fitted effect of over 40% in size
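Tdp1 1 nM final; 15 min RT w/ cpd; substrate 15 nM, 5 min; beads 10 ug/ml, 10 min; AlphaScreen read. Neg ctrl: no enzyme.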
RECQ1 inh-1: blocks DNA unwinding by human RECQ1 | RECQ1 DNA unwinding, red fluorescence kinetic read | P46063 | actives 0.54% (n = 240,000) | Potency, µM (highest dose often 57.3 µM), for the others: top-dose activity, negative = inhibition, actives largely listed as inhibitors;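 also: plate controls were vehicle for no effect and no enzyme for full effect; nearly all actives have a fitted effect of over 30% in size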
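50 nM RECQ1T1 preincubated 15 min with compound in Tris pH 8.0 buffer with MgCl2, DTT, Tween-20 and 2.5 ug/ml poly(dI-dC); started with 200 nM TAMRA/BHQ-2 forked duplex and 2 mM ATP. Unwinding read as fluorescence (525/598 nm), two reads 2 h apart.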
APEX1 inh: APE1 (human) endonuclease inhibition; P27695; recombinant APE1, TAMRA/BHQ-2 abasic DNA cleavage fluorescence; Potency, µM (top dose mostly 65.8 µM), without a hit: at the top dose activity change, negative = inhibition, most hits filed as inhibitors; actives 0.35% (n = 350,000);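 also: plate controls were vehicle for no effect and reference inhibitor for full effect; nearly all actives have a fitted effect of over 55% in size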
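Quantitative HTS: incision of a TAMRA/BHQ-2 double-stranded substrate bearing a tetrahydrofuran abasic site by 0.75 nM APE1 raises fluorescence. Substrate 50 nM final, added after 15 min compound preincubation at room temperature; progress as third-minus-first kinetic read difference.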
KAT2A inh: blocks human GCN5L2 histone acetyltransferase. Potency, µM (titrated, usually from 58.9 µM), inactives show at the top dose activity change, negative = inhibition, usual class: inhibitors. Q92830. actives 0.21% (n = 390,000). GCN5L2 HAT assay, ThioGlo1 CoA-SH fluorescence
Target sequence (Q92830 whole entry, looked up): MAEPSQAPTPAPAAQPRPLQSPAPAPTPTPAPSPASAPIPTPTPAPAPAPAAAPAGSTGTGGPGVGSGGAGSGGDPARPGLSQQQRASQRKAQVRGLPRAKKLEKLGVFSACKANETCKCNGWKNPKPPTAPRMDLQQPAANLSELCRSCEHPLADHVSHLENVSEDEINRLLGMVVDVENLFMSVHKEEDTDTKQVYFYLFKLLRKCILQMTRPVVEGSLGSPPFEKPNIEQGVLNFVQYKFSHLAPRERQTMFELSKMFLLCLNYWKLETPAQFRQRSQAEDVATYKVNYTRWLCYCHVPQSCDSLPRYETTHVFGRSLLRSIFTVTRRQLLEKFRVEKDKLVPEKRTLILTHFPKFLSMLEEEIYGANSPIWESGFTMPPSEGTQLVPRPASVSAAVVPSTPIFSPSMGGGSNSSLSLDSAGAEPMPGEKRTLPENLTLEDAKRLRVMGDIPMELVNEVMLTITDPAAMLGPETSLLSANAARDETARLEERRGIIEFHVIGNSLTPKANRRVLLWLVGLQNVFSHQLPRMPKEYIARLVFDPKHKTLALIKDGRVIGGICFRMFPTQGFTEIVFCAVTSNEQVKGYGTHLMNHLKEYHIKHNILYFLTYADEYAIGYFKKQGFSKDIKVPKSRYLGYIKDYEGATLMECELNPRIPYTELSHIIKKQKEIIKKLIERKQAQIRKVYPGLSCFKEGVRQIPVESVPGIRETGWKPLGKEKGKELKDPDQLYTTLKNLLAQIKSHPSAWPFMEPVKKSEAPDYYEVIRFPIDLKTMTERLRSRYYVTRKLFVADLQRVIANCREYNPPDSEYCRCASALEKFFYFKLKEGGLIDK
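Preincubate 20nM GCN5L2 with compound 15 min, RT → add 50uM ThioGlo1 + 75uM H3(1-25) + 70uM acetyl-CoA → read fluorescence 0 and 20 min. Primary qHTS; fluorescent artifacts likely.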
Lamin A splicing: LMNA splicing modulation. HeLa LMNA splicing GFP/RFP minigene ratio, 48 h. Potency, µM (top dose mostly 46.1 µM), inactives show top-dose ratio change, negative = inhibition, hits mostly inhibitors. actives 0.01% (n = 200,000); active = well fitted inhibition curve with a large enough effect in the signal ratio, with a control signal flat, not every such curve was filed as active; inconclusive = small, poorly fitted or top-dose-only effect, or effect the other way, or a change in a side signal; the % refers to the signal ratio
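S3 HeLa cells stably expressing lamin A-EGFP splicing minigene plus DsRed2, 600 cells/well, 48 h compound exposure at 37C. Laser-scanning cytometry; analysed as GFP (500-530 nm)/RFP (575-640 nm) total intensity ratio; 0.5% DMSO vehicle.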
BLM helicase inh: blocks DNA unwinding by human BLM helicase; recombinant BLM DNA unwinding, fluorescence dequenching; P54132; Potency, µM (series often up to 56.1 µM), without a hit: top-dose activity change, negative = inhibition, most hits filed as inhibitors; actives 0.2% (n = 350,000);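 also: plate controls were vehicle for no effect and no enzyme for full effect; nearly all actives have a fitted effect of over 35% in size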
RECQ1 inh conf: confirmation of human RECQ1 helicase inhibitors; shares compounds with RECQ1 inh-1; RECQ1 helicase DNA unwinding, fluorescence; Potency, µM (doses to about 229 µM), for the others: at the highest dose activity change, negative = inhibition, usual class: inhibitors; actives 28% (n = 610); also: nearly all actives have a fitted effect of over 45% in size
ADP FP counter: ADP displacement flagged in RECQ1 inhibitor counter-screen; ADP fluorescence polarization displacement counterscreen; actives 27% (n = 530); shares compounds with RECQ1 inh-1; Potency, µM (series often up to 228 µM), inactives show at the top dose activity change, negative = inhibition, actives largely listed as inhibitors; also: nearly all actives have a fitted effect of over 45% in size
RECQ1 inh-2: RECQ1 helicase inhibition confirmed, round 2. shares compounds with RECQ1 inh-1. recombinant RECQ1 DNA unwinding, red fluorescence. Potency, µM (doses to about 119 µM), for the others: top-dose activity, negative = inhibition, hits mostly inhibitors. actives 15% (n = 1,100); also: nearly all actives have a fitted effect of over 50% in size
* = called active by the depositor; i = inactive; ? = inconclusive; / = no result given; [ ] = remark or other dose. Unless noted, calls follow the shape of the dose curve; as a rule, active = well fitted curve in the direction sought with a large enough effect; inconclusive = small, poorly fitted or top-dose-only effect, or another doubt; inactive = no such curve, though single readings can be large; an effect the other way counts as inactive or inconclusive. Unless noted, % is scaled to controls: 0 for no effect and ±100 for the full control effect; potency is read from the fitted curve at half-maximal effect.

SMILES | TDP1 block | RECQ1 inh-1 | APEX1 inh | KAT2A inh | Lamin A splicing | BLM helicase inh | RECQ1 inh-2 | others
COc1ccc(-c2cc3ncc(C)n3c(Nc3ncccc3C(N)=O)n2)cc1OC | / | / | / | -15.3% | / | / | /
CCCCC/C=C\C/C=C\C/C=C\CCCCCCC(=O)NCC(=O)O | 7.5% | -15.4% | 3.1% | / | / | -1.0% | /
COC(=O)C1=C[C@@H](C(=O)OC)C2C3=C(C(=O)[C@@]2(C)NC(=O)c2ccccc2)[C@H](C)n2c(=O)n(-c4ccccc4)c(=O)n2[C@@H]3C1 (some centres not stated) | 8.5% | 9.8% | -1.3% | / | / | 6.0% | /
O=c1cc(-c2ccc(O)cc2)oc2c(-c3c(O)cc(O)c4c(=O)cc(-c5ccc(O)cc5)oc34)c(O)cc(O)c12 | -0.8% | / | 22.0% | -12.3% | / | / | /
c1coc(-c2nnc3sc(Cc4cccs4)nn23)c1 | / | ? | 25.1µM* | -25.8% | -16.4% | -26.9% | ?
O=P1(O)Oc2c(c(-c3ccccc3)cc3ccc4ccccc4c23)-c2c(-c3ccccc3)cc3ccc4ccccc4c3c2O1 | 11.2% | i | -2.4% | / | / | -0.7% | /
O=C1c2ccccc2C(=O)N1c1cccc(=O)[nH]1 | 1.9% | / | / | / | / | / | /
Cc1ccc(NC(=S)NC(=O)/C=C/c2ccco2)c(O)c1 | 5.5% | ? | ? | 5.2% | / | -14.3% | -22.6%
COc1ccc(OC)c(Nc2nc(NCCCN(C)C)nc(N)c2[N+](=O)[O-])c1 | 2.5% | ? | ? | -2.4% | / | ? | ?
C=CCSC1=N/C(=C\c2sccc2C)C(=O)S1 | 2.9% | -2.0% | -3.1% | -1.0% | -7.8% | -2.2% | /
Cc1ccc(-n2nnc(-c3nccs3)n2)cc1 | 2.6% | 0.891µM* | ? | -1.8% | / | 2.8% | -0.4% | RECQ1 inh conf=12.4%[114 µM];ADP FP counter=31.6%[91.9 µM]
C=CCSC1=N/C(=C\C=C\c2ccco2)C(=O)S1 | 2.1% | 12.6µM* | 10µM* | ? | 1.7% | ? | ? | RECQ1 inh conf=44.7µM*;ADP FP counter=14.1µM*
O=C(O)c1ccc(NC(CSCc2ccc(F)cc2)C(=O)O)c([N+](=O)[O-])c1 (configuration not stated) | 6.8% | 6.8% | -2.3% | -1.7% | 7.2% | 0.6% | / | RECQ1 inh conf=23.0%;ADP FP counter=-5.6%
O=C(O)CC/C(=C\c1ccc2c(c1)OCO2)c1nc2ccccc2s1 | / | / | 27.2% | -11.6% | / | -8.1% | /
COc1ccc(-c2c(C3C4C=CCCC4(C)C(=O)N3Cc3ccccc3)ccc3ccccc23)cc1 (configuration not stated) | 10.3% | -1.7% | 0.9% | / | / | -1.4% | /
O=C1CCc2cc(S(=O)(=O)Nc3cccc(-c4ccccc4)c3)ccc2N1 | 1.7% | / | / | / | / | / | /
CCOC(=O)c1cccc(NC(=O)CCc2c(C)nn(-c3ccc(N4CCCCC4)nn3)c2C)c1 | 7.1% | / | / | -12.7% | ? | -4.2% | /
Cc1cn(C2CC3OCC(NC(=O)C4CCCN4C(=O)OC(C)(C)C)C3O2)c(=O)[nH]c1=O (configuration not stated) | 3.8% | -4.1% | -4.3% | / | / | -1.7% | /
Cn1c2ccccc2c2nnc(SCC(=O)Nc3cccc(C(=O)O)c3)nc21 | / | / | 22.3% | -4.0% | / | -4.2% | /
CC(C)C1C(=O)N(S(C)(=O)=O)[C@H]2CCN(C(=O)/C=C/CN3CCCCC3)[C@@H]12 (some centres not stated) | 10.8% | 11.5% | 5.6% | 3.2% | / | 5.5% | /
COC(=O)c1sc2ccccc2c1NC(=O)c1ccc(S(=O)(=O)N2CCCCC2)cc1 | -2.6% | -6.5% | -1.9% | -4.2% | -7.5% | -5.6% | /
CC1(C)C=Cc2cc3ccc(=O)oc3cc2O1 | -10.2%[56.1 µM] | 13.1% | -14.3% | -23.2% | / | -5.2% | /
CC(=O)Oc1ccc(C(=O)Nc2cccc(C(=O)c3cccc(NC(=O)c4ccc(OC(C)=O)cc4)c3)c2)cc1 | / | 14.1µM* | 15.3% | -17.0% | ? | -28.5% | ?
COc1ccc(C(=O)Cn2c3ccccc3n3nc(CCC(=O)O)c(=O)nc23)cc1OC | 2.2% | -8.0% | -2.3% | -3.0%[0.501 µM] | -0.8% | 0.0% | / | RECQ1 inh conf=20.9%;ADP FP counter=?
Cc1ccc(NC(=O)CSCC#N)cc1Cl | 2.6% | 28.2µM* | 17.6% | -1.0% | 1.1% | 3.8% | 0.3%
SMILES | TDP1 block | RECQ1 inh-1 | APEX1 inh | KAT2A inh | Lamin A splicing | BLM helicase inh | RECQ1 inh-2 | others
Cn1c(N)c(C(=O)COC(=O)c2cc(-c3ccco3)nc3ccccc23)c(=O)n(Cc2ccccc2)c1=O | -0.3% | ? | ? | -26.7% | 4.1% | -28.2% | /
CNc1cccc2c1C(=O)c1ccccc1C2=O | 6.9% | -16.6% | -6.9% | 18.3% | -8.7% | -15.0% | /
Cc1nnc(SCC(=O)N2N=C(c3ccc(Cl)cc3)CC2c2ccco2)[nH]c1=O (configuration not stated) | 0.0% | 31.6µM* | -12.3% | -24.1% | 7.5%[46 µM] | -9.8% | -29.9%
Cn1c(N)c(C(=O)COC(=O)c2cc(-c3ccco3)nc3ccccc23)c(=O)n(C)c1=O | -5.1% | 28.2µM* | ? | -26.1% | 3.3% | -14.8% | ?
C=CCN1C(=O)CS/C1=C(\C#N)S(=O)(=O)c1ccc(C)cc1 | 10.9% | 20µM* | -4.8% | -1.0% | -3.7% | -9.8% | ?
COc1cccc(/C=C2\CC(C)Cc3c2nc2ccccc2c3C(=O)O)c1OC (configuration not stated) | 4.5% | / | 8.2% | -11.4% | / | -3.8% | /

Source: PubChem
